PubChem BioAssay AID1835 (Johns Hopkins Ion Channel Center, 2009)
The campaign covered roughly 2,400 compounds. About 750 (31%) were called active. The list shows a part of the results. Values without a mark were called inactive.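 How the source made its calls: active means median signal gain over dofetilide-blocked control wells reaching their mean plus 3 SD, so readout 1 at least 0; inactive means the rest.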

What follows are compounds tested against Voltage-gated inwardly rectifying potassium channel KCNH2 (Homo sapiens) (UniProt Q12809) (assay: modulators restoring hERG flux under dofetilide – cell-based, thallium flux, duplicate retest, dofetilide IC70, confirmation (AID 1835)). Settings: hERG cell line, FluxOR thallium flux, dofetilide-blocked; at 10 µM; active compounds read high.
Sequence of Voltage-gated inwardly rectifying potassium channel KCNH2 (Homo sapiens) (Q12809 whole entry, looked up): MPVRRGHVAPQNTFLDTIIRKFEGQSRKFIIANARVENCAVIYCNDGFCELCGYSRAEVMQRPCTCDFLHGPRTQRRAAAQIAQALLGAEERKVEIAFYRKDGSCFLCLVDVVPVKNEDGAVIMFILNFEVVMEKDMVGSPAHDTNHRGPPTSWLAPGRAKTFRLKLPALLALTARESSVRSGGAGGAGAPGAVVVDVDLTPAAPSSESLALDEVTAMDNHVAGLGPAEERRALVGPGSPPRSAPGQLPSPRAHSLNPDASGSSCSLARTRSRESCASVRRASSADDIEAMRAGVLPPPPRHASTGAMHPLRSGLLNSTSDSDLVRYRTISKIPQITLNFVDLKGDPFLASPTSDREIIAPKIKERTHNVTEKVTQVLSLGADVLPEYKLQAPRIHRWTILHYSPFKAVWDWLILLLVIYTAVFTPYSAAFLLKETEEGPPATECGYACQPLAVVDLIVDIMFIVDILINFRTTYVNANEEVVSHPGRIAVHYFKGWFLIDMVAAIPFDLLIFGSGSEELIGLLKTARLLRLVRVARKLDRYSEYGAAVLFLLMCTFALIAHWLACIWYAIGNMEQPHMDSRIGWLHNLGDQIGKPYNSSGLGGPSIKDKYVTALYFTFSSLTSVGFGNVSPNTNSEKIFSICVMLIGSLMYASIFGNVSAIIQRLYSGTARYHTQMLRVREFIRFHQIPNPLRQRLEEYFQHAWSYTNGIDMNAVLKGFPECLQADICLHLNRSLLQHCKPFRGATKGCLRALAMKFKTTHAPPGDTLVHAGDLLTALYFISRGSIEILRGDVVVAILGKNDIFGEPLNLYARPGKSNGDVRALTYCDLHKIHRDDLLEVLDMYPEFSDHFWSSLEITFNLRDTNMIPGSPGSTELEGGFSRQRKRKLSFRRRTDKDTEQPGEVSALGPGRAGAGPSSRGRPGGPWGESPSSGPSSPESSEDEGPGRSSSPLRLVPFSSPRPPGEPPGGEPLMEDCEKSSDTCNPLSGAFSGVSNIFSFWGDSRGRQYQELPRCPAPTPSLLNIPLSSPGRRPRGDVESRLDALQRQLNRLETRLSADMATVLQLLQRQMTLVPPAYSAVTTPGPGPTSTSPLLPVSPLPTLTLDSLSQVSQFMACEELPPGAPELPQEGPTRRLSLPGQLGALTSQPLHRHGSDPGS

Row | SMILES | activity increase over dofetilide control, less the hit threshold
1 | COc1cc(-c2nnc(SCC(=O)O)n2-c2ccccc2)cc(OC)c1OC | -9%
2 | Cc1cc([N+](=O)[O-])c(C)cc1-c1ccc(/C=N/NC(=O)Cn2nnnc2N)o1 | 0% (active)
3 | Cc1nc(SCC(=O)NCC2CCCO2)c2c3c(sc2n1)CCCC3 (centres undefined) | 9% (active)
4 | CCOC(=O)c1c(C=O)c(C)n(Cc2ccccc2)c1C | -5%
5 | CCNC(=S)Nc1nc2c(cc1C(=O)OCC)CCCC2 | 2% (active)
6 | CCc1cccc2c1NC(=O)C2(O)CC(=O)c1cccs1 (centres undefined) | -11%
7 | Cc1ccc(-c2csc3nc[nH]c(=S)c23)cc1 | 45% (active)
8 | COc1cccc(C(=O)NC(=S)Nn2cnnc2)c1OC | -14%
9 | CC(CCc1ccccc1)NC(=S)NC(=O)c1ccco1 (centres undefined) | 28% (active)
10 | NC(=O)C1CCN(C(=O)c2cc3c(s2)CCCC3)CC1 | 9% (active)
11 | O=c1[nH]c(C(Cl)(Cl)Cl)nc2ccc3ccccc3c12 | 4% (active)
12 | CC1CCN(c2ccc3c(c2)S(=O)(=O)c2ccccc2C3=O)CC1 | -27%
13 | COc1ccccc1-n1c(C)nc2cc(C(=O)NCc3ccc4c(c3)OCO4)ccc21 | -27%
14 | Cc1ccc(NC(=O)CN2C(=O)N/C(=C/c3ccccc3OCc3cccc(C(=O)O)c3)C2=O)cc1 | -16%
15 | Cc1cccc(NC(=S)NNC(=O)c2csc3c2CCC(C)C3)c1 (centres undefined) | -3%
16 | CC1Cc2ccccc2N1C(=S)NC(=O)c1ccco1 (centres undefined) | 6% (active)
17 | C=CCN(CC=C)C(=S)NC(=O)c1ccc(C)c(Br)c1 | 100% (active)
18 | O=[N+]([O-])c1ccc(-c2ccc(/C=N/n3cnnc3)o2)c(Br)c1 | 12% (active)
19 | Nc1nc2c(s1)CCCCCCCCCC2 | -11%
20 | Cc1ccc(NC(=O)c2noc3c2CCC3)cc1C | -11%
21 | Cc1cccc(N(C(=O)c2csnn2)C(C(=O)NCc2ccccc2)c2ccncc2)c1 (centres undefined) | -11%
22 | CCOC(=O)/C=C/c1ccc2c(c1)S(=O)(=O)N(c1cccc(OC)c1)[C@H]2CC(=O)OCC | -20%
23 | S=C(Nc1ccccc1)Nc1nc2ccccc2n1CCOc1ccccc1 | -9%

Row | SMILES | activity increase over dofetilide control, less the hit threshold
24 | O=C(NC(=S)N1CCN(c2ccc(F)cc2)CC1)c1cccs1 | 25% (active)
25 | CC(C)Oc1cccc(C(=O)NC(=S)N2CCN(c3ccc(C(F)(F)F)cc3[N+](=O)[O-])CC2)c1 | -8%
26 | CC(C)NC(=O)Nc1n[nH]c(Nc2ccc(Cl)cc2)n1 | -1%
27 | C/C(=N\NC(=O)c1ccc(Cl)cc1)c1ccc(Br)s1 | -11%
28 | O=C(N1CCOCC1)N1CCC(c2nc(-c3ccc(S(=O)(=O)N4CCOCC4)cc3)no2)CC1 | -12%
29 | O=C(NC(=S)Nc1nc(-c2ccc(Br)cc2)cs1)c1ccco1 | 10% (active)
30 | CC(C)(C)c1csc(NC(=O)C2=COCCO2)n1 | -17%
31 | Cc1cc(NC(=O)CCCn2cnc([N+](=O)[O-])n2)no1 | -9%
32 | Cn1cc([N+](=O)[O-])c(C(=O)NCc2cc3cc(Cl)ccc3[nH]2)n1 | -12%
33 | C=CCN(c1ccc(Cl)cc1)S(=O)(=O)c1cccc(C(=O)O)c1 | 6% (active)
34 | COc1cccc2sc(Nc3nc(-c4ccccn4)cs3)nc12 | -19%
35 | COc1ccc(S(=O)(=O)N2CCN(C(=O)CNC(=O)c3ccc4c(c3)OCO4)CC2)cc1 | -11%
36 | O=c1c([N+](=O)[O-])c(N2CCCCC2)c2ccccc2n1-c1ccccc1 | -18%
37 | COc1ccc(/C=N/NC(=O)C(=O)N2CCCC2)cc1 | -4%
38 | Oc1c(Br)cc(Br)cc1CNc1cccc2cccnc12 | -19%
39 | C/C(=N\NC(=O)CSc1nc2ccccc2o1)c1ccc(O)cc1 | -15%
40 | O=C(O)CCCCCNc1nc(=S)[nH]c2ccccc12 | -7%
41 | O=c1c(Cc2ccccc2)c(O)nc2n1CCCS2 | -3%
42 | O=C(O)c1ccc(S(=O)(=O)/N=C2\C=C(Nc3ccccc3F)C(=O)c3ccccc32)cc1 | 4% (active)
43 | Cc1cc(C(=O)N/N=C/c2ccc(O)c([N+](=O)[O-])c2)n[nH]1 | -13%
44 | O=[N+]([O-])c1cccc(NC(=S)Nc2nc(-c3ccccc3Cl)cs2)c1 | -7%
45 | CCN(CC)C(=O)CN1C(=O)c2cccc3cccc(c23)C1=O | -15%
46 | O=c1c(O)c(-c2ccc3c(c2)OCO3)oc2ccccc12 | 6% (active)

Row | SMILES | activity increase over dofetilide control, less the hit threshold
47 | C=CCN(CC=C)C(=S)NC(=O)c1ccc(OC)cc1 | 23% (active)
48 | Cc1ccc(/C=N/Nc2ccc(C(=O)O)cc2)o1 | 1% (active)
49 | Cc1ccccc1-c1nnn(CC(=O)NCc2ccc3c(c2)OCO3)n1 | -13%
50 | O=C(N/N=C1/C(=O)c2cccc3cccc1c23)c1ccc(Cl)cc1 | 52% (active)
51 | O=C(NC(=S)N1CCN(c2ccc(Cl)cc2[N+](=O)[O-])CC1)c1cccs1 | 12% (active)
52 | O=C(Nc1nnc(-c2ccccc2)o1)c1ccc(Cl)cc1 | -19%
53 | O=C(CSCc1cnn(-c2ccccc2)c1-n1cccc1)NCc1cccnc1 | -22%
54 | Cc1ccc(C(=O)NC(=S)N(C)Cc2ccccc2)cc1 | -3%
55 | CCC(C)c1ccccc1NC(=S)NC(=O)c1ccco1 (centres undefined) | 69% (active)
56 | O=C(Cn1nc(-c2ccccc2)c2ccccc2c1=O)Nc1ccc(O)cc1 | 24% (active)
57 | Cc1nn(CCC(=O)NNC(=S)Nc2ccc(F)cc2)c(C)c1[N+](=O)[O-] | -24%
58 | Cc1sc2nc[nH]c(=S)c2c1-c1ccccc1 | 36% (active)
59 | O=C(CN1C(=O)CSCC1=O)Nc1ccc2c(c1)OCO2 | -6%
60 | COc1ccc(NC(=O)c2ccc(COCC(F)(F)C(F)F)cc2)cc1 | -14%
61 | CN(C(=S)NC(=O)c1ccccc1Br)C1CCCCC1 | 1% (active)
62 | S=C(NCc1ccccc1)NCc1ccccc1Cl | -9%
63 | Cc1cccnc1NC(=O)c1csnn1 | -3%
64 | CC(C)[C@H](NC(=O)OC(C)(C)C)C(=O)NCC1CCC(C(=O)N[C@@H](Cc2ccccc2)C(=O)O)CC1 (some centres undefined) | -5%
65 | Cn1cc(CCC(=O)N2CCCC(Nc3ccc(F)cc3)C2)cn1 (centres undefined) | -13%
66 | CCC1(c2ccc(Cl)cc2)NC(=S)N(c2ccccc2)N1 (centres undefined) | 96% (active)
67 | CC(NC(=O)c1ccncc1)C(C)(C)C (centres undefined) | -4%
68 | O=C(NCC(c1cccs1)N1CCOCC1)c1cc(S(=O)(=O)N2CCOCC2)ccc1F (centres undefined) | -22%
69 | O=C(CCC(=O)Nc1ccccc1)NNC(=O)c1ccco1 | -12%
